Values joined by “and” are separate entries in the source; they are usually repeats but may differ in a detail not shown here. Equal entries are not always repeated. Compounds without any hit were thinned out: in the full panel of roughly 83,000, 20% have a hit.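 Interpretation: 100, growth as untreated; towards 0, rising growth inhibition; 0, no net growth; 0 to -100, cell death. Compounds scoring below 10 were considered active.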 Active and inactive are the calls of the source.

The test system of the test is HL-60(TB) leukemia. As to the kind of experiment: NCI-60 one-dose screen, 48 h (100 = growth as untreated, 0 = no growth, -100 = all killed). The note with it: 10 µM unless noted. The method, then:
Growth inhibition of the HL-60(TB) human tumor cell line is measured as a screen for anti-cancer activity. Cells are grown in 96 well plates and exposed to the test compound for 48 hours. Compounds are tested at a single concentration, which is 10^-5 M for most compounds. The reported endpoint is percent growth (GI% or GIPRCNT), where numbers from 0 - 100% represent growth inhibition, and numbers from -100% - 0 represent cell death. For example, a value of 40 represents 60% growth inhibition. A value of 0 means no net growth occurred over the course of the experiment. A value of -40 indicates 40% of cells at the beginning of the experiment died by the end of the experiment. A value of -100 means all cells are dead at the end of the experiment.
NCI-60 Human Tumor Cell Lines Screen was performed using the standard one-dose NCI protocol, which is described in more detail at https://dtp.cancer.gov/discovery_development/nci-60/default.htm.
Compounds with GIPRCNT values below 10 were considered active. Activity score was based on GIPRCNT using the following formula: […]
Score is 0 for GIPRCNT values of 100 or above, 50 for GIPRCNT values of 0, and 100 for GIPRCNT values of -100.
As to `N#Cc1c(-c2cccc(Cl)c2Cl)cc(-c2ccc3ccccc3c2)[nH]c1=O`, the growth is 83.8% (inactive).
Regarding `CN(C(=O)CN1C(=O)/C(=C/c2ccco2)SC1=S)C1CCS(=O)(=O)C1` (stereo not given), the growth was 81.6% (inactive).
Turning to `CC(=O)Nc1cccc(Nc2nc(N[C@H]3CCCc4ccccc43)c3ccccc3n2)c1`, the growth is 90.6% (inactive).
Turning to `O=C(c1ccc(O)cc1)C1[C@H](c2ccccc2Br)[C@@H](c2ccccc2)NC12C(=O)Nc1ccc(Cl)cc12` (stereo not given in full), the growth is -17.3% (active).
On to `CC1=C(C(=O)OC(C)C)C(c2cccc(O)c2)NC(=S)N1` (stereo not given), for which the growth was 99.2% (inactive).
For the compound `CC1=C(C(=O)OCc2ccccc2)C(c2ccc(N(C)C)cc2)n2c(nc3ccccc32)N1` (stereo not given), the growth was 73.7% (inactive).
The result for `O=c1oc2ccccc2cc1-c1csc(N2N=C(c3ccccc3)CC2c2ccc(N3CCOCC3)cc2)n1` (stereo not given) reads 96.5% (inactive).
Turning to `C=C[C@@]12CN3CC[C@]1(O)[C@@](C(=O)OC)(CO2)c1[nH]c2ccccc2c1C3`, the growth was 20.5% (inactive).
As for `COc1ccc2c(c1)C(Sc1ccc(Cl)cc1)c1c(nc(N)c(C#N)c1N)O2` (stereo not given), the growth is 44.8% (inactive).
As to `COc1ccc(NC(=O)[C@H](CO)NC(=O)OC(C)(C)C)cc1C(=O)Nc1cccc(C2CC(=O)c3c(cc(OC)c(OC)c3OC)O2)c1` (stereo not given in full), the growth is 58.1% (inactive).
As to `O=C(N/N=C/c1ccc(-c2ccc(O)cc2)o1)c1[nH]c2ccc(Br)cc2c1-c1ccccc1`, the growth is -20.6% (active).
To `CC1(c2ccccc2)NC(=O)N(CC(=O)Nc2ccc(C(=O)/C=C/C=C/c3ccccc3)cc2)C1=O` (stereo not given) belongs 36.8% (inactive).
Regarding `C[C@H]1[C@H](OC(=O)CCC(=O)Nc2cnccn2)O[C@@H]2OC3(C)CC[C@H]4[C@H](C)CC[C@@H]1[C@@]24OO3`, the growth is 0.224% (active).
On to `Cc1ccc2c(c1)/C(=C/C(=O)c1cc3ccccc3oc1=O)C(=O)N2`, for which the growth is 53% (inactive).
In the case of `C=C1CC[C@@H]2[C@]3(C)COC(c4cn(-c5ccccc5)nc4-c4cccc([N+](=O)[O-])c4)O[C@@H]3CC[C@@]2(C)[C@@H]1C/C=C1/C(=O)OC[C@H]1O` (stereo not given in full), the growth is 12.6% (inactive).
On to `CCCCOc1ccc(NC(=O)c2sc3nc(C)ccc3c2N)cc1`, for which the growth is 46.8% (inactive).
As to `CC[C@]12C=CCN3CC[C@]4(C(=C(C(=O)OC)C1)Nc1cc(OC)c([C@@H]5[C@H]6O[C@H]6[C@@]6(CC)CC(C(=O)OC)=C7Nc8cc(O)ccc8[C@@]78CCN5[C@@H]68)cc14)[C@@H]32`, the growth was -44.4% (active).
With `COc1cccc(/C=C/c2nc3ccccc3c(=O)n2CC(=O)Nc2ccc(Cl)cc2)c1`, the growth was 115% (inactive).
Regarding `CCOC(=O)CNC(=O)CN(Cc1ccccc1)C(=O)[C@@]1(C)CCC[C@]2(C)[C@H]3C[C@H]4C(C(C)C)=C[C@]3(CC[C@H]21)[C@@H]1C(=O)OC(=O)[C@@H]14`, the growth was 9.46% (active).
With `CC1=C(c2cc(-c3ccc(Cl)cc3)c(C#N)c(N)n2)C(c2ccccc2)NC(=S)N1` (stereo not given), the growth is 5.3% (active).
As to `CC1=C(C(=O)c2ccccc2)C(c2ccc(-n3cncn3)cc2)n2c(nc3ccccc32)N1` (stereo not given), the growth was 86.9% (inactive).
On to `COc1ccc(-c2nc3cc(C)ccc3n2CC(=O)N=Nc2c(O)[nH]c3ccccc23)cc1`, for which the growth is 8.05% (active).
For the compound `Nc1cccc(-n2c(COc3ccc(I)cc3)nc3ccccc32)c1`, the growth is 118% (inactive) and 98% (inactive).
To `O=C(N/N=C/c1ccc(Cl)o1)c1[nH]c2ccc(Br)cc2c1-c1ccccc1` belongs -42.4% (active); to `Cc1cc(N=C2NC(=O)S/C2=C\c2ccc(F)cc2)n[nH]1`, 1.74% (active); to `C=C1CC[C@@H]2[C@]3(C)COC(c4cn[nH]c4-c4cccc(Br)c4)O[C@@H]3CC[C@@]2(C)[C@@H]1C/C=C1/C(=O)OCC1O` (stereo not given in full), -16.3% (active).
On to `COc1cc2oc(-c3cccc(C(=O)Nc4ccc(Cl)cc4)c3)cc(=O)c2c(OCCNC(=O)[C@H](CCC(=O)OC(C)(C)C)NC(=O)OC(C)(C)C)c1OC`, for which the growth was 101% (inactive).
For `CCCSc1nc(NC2CC2)c(C#N)c(-c2ccc(OC)cc2)n1`, the growth is 81% (inactive).
Turning to `NCCCCn1c(SCCc2c[nH]c3ccccc23)nnc1-c1ccc2ccccc2n1`, the growth is -64.6% (active).
Turning to `Clc1ccc2c(NCCNC34CC5CC(CC(C5)C3)C4)ccnc2c1`, the growth was -53.1% (active).
Take `C/C(=N\N=C\c1ccc(Cl)c([N+](=O)[O-])c1)c1ccc2c(c1)Nc1ccccc1S2`: the growth was 51% (inactive).
In the case of `Cc1ccc(O)cc1Nc1nc(SCCN2CCOCC2)nc2c1cnn2CC(Cl)c1ccc(Br)cc1` (stereo not given), the growth is -49.7% (active).
For `CC1(C)CC[C@]2(C(=O)O)CC[C@]3(C)C(=CCC4[C@@]5(C)C[C@@H](O)[C@@H]6OC(c7ccccc7Br)OC[C@@]6(C)C5CC[C@]43C)C2C1` (stereo not given in full), the growth is 4.07% (active).
The result for `CCC(C)(C)c1ccc(OCCCCCCN2CCN(c3ccncc3)CC2)cc1` reads -62.2% (active); that for `CC(=O)Nc1ccc(-c2cn(-c3cccc(C(=O)Nc4cc(CN5CCOCC5)cc(C(F)(F)F)c4)c3)nn2)cn1`, -54.3% (active); that for `CC(C)(C)C(=O)c1c2c(c3ccc4c5ccccc5ccc4n13)C(=O)c1ccccc1C2=O`, 94.2% (inactive).
With `N#C[Se]CC(=O)Nc1cccc(C(F)(F)F)c1`, the growth was 0.147% (active).
The result for `CCOc1ccc(-c2cc(-c3cc(C(C)C)c(O)cc3C)nn2-c2ccc(S(N)(=O)=O)cc2)cc1` reads 9.77% (active); that for `Cc1cc2c(cc1Cl)C(=O)/C(=C/c1ccccc1)O2`, -13.7% (active).
To `CC(=O)Nc1ccc(-c2cn(-c3cccc(C(=O)Nc4ccc(F)c(C(F)(F)F)c4)c3)nn2)cn1` belongs 62.8% (inactive).

Source of the values: PubChem BioAssay (NCI).
